In PubChem BioAssay (NCI) one finds growth data, which are given here for eight molecules.

About 83,000 compounds went through this panel and 20% of them were active in at least one assay; those are over-represented in the sample as a whole.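 Activity criterion: percent growth below 10, measured after cells in 96-well plates were exposed to a single compound concentration for 48 hours.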 A number with no mark means an inactive call. Active and inactive are the calls of the source.

Test systems include HCT-15 colon; HT29 colon; SNB-75 CNS; SNB-19 CNS; U251 CNS; PC-3 prostate; SK-MEL-5 melanoma; UACC-62 melanoma; LOX IMVI melanoma; SK-MEL-28 melanoma; SK-MEL-2 melanoma; EKVX NSCLC; SN12C renal; UO-31 renal; TK-10 renal; ACHN renal; CAKI-1 renal; A498 renal; CCRF-CEM leukemia; MOLT-4 leukemia.
Common to all, as to assay: NCI-60 one-dose screen, 48 h (100 = growth as untreated, 0 = no growth, -100 = all killed)
Conditions in all cases: 10 µM unless noted

With `Cc1ccc(-c2nnc(SCc3ccc(O)c4ncccc34)o2)cc1`, the growth in the assay with HCT-15 colon is 10.8%; with HT29 colon it was 79%; with SNB-75 CNS, 0.0889% (active); in the assay with SNB-19 CNS, 11.1%; in the assay on U251 CNS, 7.11% (active); with PC-3 prostate, 12.2%. The growth in the assay on SK-MEL-5 melanoma is 2.42% (active); with UACC-62 melanoma, 2.61% (active); with LOX IMVI melanoma it was 4.71% (active); in the assay with SK-MEL-28 melanoma, 22.8%; in the assay on SK-MEL-2 melanoma it was 34.8%; in the assay with EKVX NSCLC, 22.1%. Besides, the growth with SN12C renal was 34.5%; in the assay on UO-31 renal, -12.8% (active); with TK-10 renal, 24.3%; in the assay with ACHN renal, 10.3%; with CAKI-1 renal it was 24.8%; in the assay on A498 renal it was 36.5%. The growth with CCRF-CEM leukemia was 12.3%; in the assay with MOLT-4 leukemia, 10.8%.

For `CC1(C)[C@@H](O)CC[C@]2(C)[C@H]3CC[C@@H]4[C@H]5[C@H](C(=O)/C=C\c6ccc([N+](=O)[O-])cc6)CC[C@]5(O)CC[C@@]4(C)[C@]3(C)CC[C@@H]12`, the growth in the assay on HCT-15 colon is 27.5%; in the assay with HT29 colon, 46.1%; with SNB-75 CNS, 42.1%; in the assay on SNB-19 CNS, 62.2%; with U251 CNS, 69.9%; in the assay on PC-3 prostate, 47.9%. In addition, the growth is 75.8% with SK-MEL-5 melanoma; 48.9% with UACC-62 melanoma; -7.58% (active) in the assay with LOX IMVI melanoma; 46% in the assay with SK-MEL-28 melanoma; 102% in the assay on SK-MEL-2 melanoma; 53.1% in the assay with EKVX NSCLC. Moreover, the growth is 73.5% in the assay on SN12C renal; 55.2% in the assay with UO-31 renal; 123% in the assay on TK-10 renal; 45.5% in the assay with ACHN renal; 27.4% with CAKI-1 renal; 48.7% in the assay with A498 renal. Besides, the growth in the assay on CCRF-CEM leukemia was 12%; in the assay on MOLT-4 leukemia it was 22.9%.

On to `CC(=O)C1=C(C)NC(NN)=NC1c1cccc(Cl)c1` (stereo not given), for which the growth with HCT-15 colon was 102%; with HT29 colon, 111%; in the assay on SNB-75 CNS, 95.9%; with SNB-19 CNS, 103%; in the assay with U251 CNS, 95%; in the assay with PC-3 prostate it was 96.9%. Moreover, the growth in the assay with SK-MEL-5 melanoma was 106%; in the assay with UACC-62 melanoma it was 93.9%; with LOX IMVI melanoma, 111%; in the assay with SK-MEL-28 melanoma it was 106%; with SK-MEL-2 melanoma it was 112%; in the assay on EKVX NSCLC, 96.4%. Further, the growth with SN12C renal was 98.2%; in the assay on UO-31 renal, 85.9%; in the assay with TK-10 renal it was 152%; with ACHN renal, 99.4%; with CAKI-1 renal, 91%; in the assay on A498 renal, 93.2%. The growth with CCRF-CEM leukemia was 97%; in the assay on MOLT-4 leukemia, 96.8%.

Turning to `Cc1ccc(-c2cc3nc(C(Cl)Cl)nc(-c4ccco4)n3n2)cc1`, the growth was 14.9% in the assay on HCT-15 colon; 0.475% (active) with HT29 colon; 66.8% in the assay with SNB-75 CNS; 8.51% (active) in the assay on SNB-19 CNS; 1.02% (active) in the assay on U251 CNS; 4.32% (active) in the assay on PC-3 prostate. The growth with SK-MEL-5 melanoma was 90.1%; in the assay on UACC-62 melanoma, 37.9%; with LOX IMVI melanoma, 92.2%; in the assay on SK-MEL-28 melanoma it was 5.86% (active); with SK-MEL-2 melanoma it was 83.2%; with EKVX NSCLC it was 5.4% (active). In addition, the growth in the assay on SN12C renal was 66.4%; with UO-31 renal, 33.6%; in the assay with TK-10 renal it was 29.2%; in the assay on ACHN renal, -19.9% (active); with CAKI-1 renal, -5.91% (active); with A498 renal, -29.1% (active). Moreover, the figures for the growth in the assay on CCRF-CEM leukemia and in the assay on MOLT-4 leukemia were 89.3% and 94.2%, respectively.

As for `COc1ccc(C(=O)Nc2ncc(Cc3ccccc3Cl)s2)cc1`, the growth with HCT-15 colon was 9.87% (active); in the assay with HT29 colon, -16.6% (active); in the assay with SNB-75 CNS it was 28.8%; in the assay on SNB-19 CNS it was 23.7%; in the assay on U251 CNS, 14.6%; in the assay with PC-3 prostate it was 29.7%. The growth with SK-MEL-5 melanoma was 2.6% (active); in the assay on UACC-62 melanoma, 35.7%; with LOX IMVI melanoma, 1.15% (active); in the assay on SK-MEL-28 melanoma, 64%; in the assay on SK-MEL-2 melanoma, -1.02% (active); with EKVX NSCLC, 41.7%. For the same molecule, the growth is 32.7% with SN12C renal; 38.1% in the assay with UO-31 renal; 64.3% in the assay on TK-10 renal; 32.5% in the assay on ACHN renal; 36.4% in the assay on CAKI-1 renal; -8.09% (active) in the assay on A498 renal. The figures for the growth in the assay with CCRF-CEM leukemia and in the assay on MOLT-4 leukemia were 18.7% and 13.8%, respectively.

Turning to `CC(C)(C)c1ccc(C(=O)Nc2nc3ccc(O)cc3s2)cc1`, the growth with HCT-15 colon is -5.95% (active); in the assay with HT29 colon, 2.02% (active); in the assay with SNB-75 CNS, 96.2%; in the assay with SNB-19 CNS, 63.5%; in the assay on U251 CNS it was 59.1%; in the assay with PC-3 prostate it was 50.1%. For the same molecule, the growth with SK-MEL-5 melanoma is 37.5%; in the assay on UACC-62 melanoma it was 45.1%; in the assay with LOX IMVI melanoma it was 10.4%; with SK-MEL-28 melanoma, 47.1%; with SK-MEL-2 melanoma, 71.4%; in the assay on EKVX NSCLC it was 47.5%. Further, the growth was 53.5% in the assay with SN12C renal; 25.5% in the assay with UO-31 renal; 74.9% with TK-10 renal; 39% with ACHN renal; 15.1% in the assay on CAKI-1 renal; 48.7% with A498 renal. The growth with CCRF-CEM leukemia is 41.9%; in the assay with MOLT-4 leukemia, 33%.

With `CC(C)(C)c1ccc(-c2nnc(-c3nc4ccccc4nc3Cl)o2)cc1`, the growth in the assay on HCT-15 colon is 81.9%; in the assay with HT29 colon it was 116%; in the assay with SNB-75 CNS, 96.4%; in the assay on SNB-19 CNS, 95.8%; in the assay with U251 CNS it was 98.2%; in the assay with PC-3 prostate, 92.4%. For the same molecule, the growth with SK-MEL-5 melanoma was 98.1%; in the assay on UACC-62 melanoma it was 72.7%; in the assay with LOX IMVI melanoma it was 90%; in the assay with SK-MEL-28 melanoma, 68.4%; in the assay with SK-MEL-2 melanoma, 63.8%; in the assay with EKVX NSCLC, 99.2%. For the same molecule, the growth in the assay on SN12C renal was 86.2%; in the assay with UO-31 renal it was 79.4%; with TK-10 renal, 107%; with ACHN renal, 102%; in the assay with CAKI-1 renal, 89.2%; with A498 renal it was 89.4%. Also, the growth was 103% in the assay on CCRF-CEM leukemia and 101% in the assay on MOLT-4 leukemia.

As to `N#Cc1c(NC(=O)c2cccc(C(F)(F)F)c2F)sc2c1CCC(=O)C2`, the growth is -49.6% (active) in the assay on HCT-15 colon; 4.38% (active) with HT29 colon; -66.3% (active) with SNB-75 CNS; 15.4% in the assay on SNB-19 CNS; 0.119% (active) with U251 CNS; -43.9% (active) in the assay with PC-3 prostate. Also, the growth in the assay with SK-MEL-5 melanoma is -91.1% (active); in the assay with UACC-62 melanoma, -56.6% (active); in the assay with LOX IMVI melanoma, -8.55% (active); in the assay on SK-MEL-28 melanoma, -71.8% (active); in the assay with SK-MEL-2 melanoma, 5.28% (active); with EKVX NSCLC, 5.47% (active). For the same molecule, the growth in the assay with SN12C renal is 7.61% (active); in the assay with UO-31 renal, -99.7% (active); in the assay with TK-10 renal, 24.1%; in the assay on ACHN renal, -95.5% (active); in the assay on CAKI-1 renal it was -83.5% (active); with A498 renal it was -8.37% (active). The growth in the assay with CCRF-CEM leukemia was 7.8% (active); with MOLT-4 leukemia it was -0.731% (active).
